Measured values reported in the supplement of paper PMC11732987, “Enantioselective OTUD7B fragment discovery through chemoproteomics screening and high-throughput optimisation” (Communications Chemistry, 2025).

How the values were obtained:
Test in all cases: log2 ratio of Biotin-Ahx-Ub-VS probe labelling (fragment/DMSO); higher = less target engagement (more negative = stronger competition), active = hit call of the paper (q ≤ 0.05, log2 ratio ≤ -1)
Details in all cases: compound concentration: 200 uM; treatment time: 3 h
ALG13 = target: T1, ALG13 (UniProt Q9NP73)
T1 sequence (whole entry): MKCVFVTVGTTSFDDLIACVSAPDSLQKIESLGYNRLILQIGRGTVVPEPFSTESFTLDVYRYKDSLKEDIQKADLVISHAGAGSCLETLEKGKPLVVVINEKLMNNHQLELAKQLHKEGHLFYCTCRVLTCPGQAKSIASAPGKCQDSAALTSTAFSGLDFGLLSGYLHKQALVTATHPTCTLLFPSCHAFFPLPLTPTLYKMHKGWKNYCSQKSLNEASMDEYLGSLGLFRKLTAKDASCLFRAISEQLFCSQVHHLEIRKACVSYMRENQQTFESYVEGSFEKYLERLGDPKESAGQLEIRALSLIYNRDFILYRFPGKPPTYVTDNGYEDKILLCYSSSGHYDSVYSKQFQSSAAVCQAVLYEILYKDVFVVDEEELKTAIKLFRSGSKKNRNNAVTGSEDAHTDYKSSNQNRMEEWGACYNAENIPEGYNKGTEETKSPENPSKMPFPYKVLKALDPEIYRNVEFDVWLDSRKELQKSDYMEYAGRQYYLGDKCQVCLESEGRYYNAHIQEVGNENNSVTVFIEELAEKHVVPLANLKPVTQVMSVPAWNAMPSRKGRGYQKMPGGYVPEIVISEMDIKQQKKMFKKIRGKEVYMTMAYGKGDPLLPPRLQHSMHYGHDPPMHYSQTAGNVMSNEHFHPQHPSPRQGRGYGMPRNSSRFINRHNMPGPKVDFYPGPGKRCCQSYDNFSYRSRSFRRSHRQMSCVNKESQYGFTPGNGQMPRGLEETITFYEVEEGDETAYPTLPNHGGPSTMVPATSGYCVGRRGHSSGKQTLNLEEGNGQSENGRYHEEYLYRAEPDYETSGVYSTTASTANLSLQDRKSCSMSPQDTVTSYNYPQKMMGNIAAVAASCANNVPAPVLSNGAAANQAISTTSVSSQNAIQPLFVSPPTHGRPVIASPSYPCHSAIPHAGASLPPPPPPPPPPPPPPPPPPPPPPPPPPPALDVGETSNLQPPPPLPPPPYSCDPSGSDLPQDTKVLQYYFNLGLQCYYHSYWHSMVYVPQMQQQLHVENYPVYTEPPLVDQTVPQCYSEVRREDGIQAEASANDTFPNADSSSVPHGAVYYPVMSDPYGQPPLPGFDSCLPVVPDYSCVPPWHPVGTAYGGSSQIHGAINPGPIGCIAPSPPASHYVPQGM
Summary of the method: (§1)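 Fragment (200 µM) or vehicle was incubated for 3 h with triplicate HEK293T lysate samples of 495 µg, which were then treated with Biotin-Ahx-Ub-VS at 0.5 µM final for 1 h. Labelled DUBs were enriched on NeutrAvidin, digested with LysC and trypsin, and analysed by diaPASEF LC-MS/MS. Values are average log2 fragment/vehicle ratios from an unpaired t-test on global-median-normalised Spectronaut label-free quantities, using proteins with ≥2 unique peptides.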

ATXN3 = ATXN3 (UniProt P54252)
Sequence of ATXN3 (P54252 whole entry): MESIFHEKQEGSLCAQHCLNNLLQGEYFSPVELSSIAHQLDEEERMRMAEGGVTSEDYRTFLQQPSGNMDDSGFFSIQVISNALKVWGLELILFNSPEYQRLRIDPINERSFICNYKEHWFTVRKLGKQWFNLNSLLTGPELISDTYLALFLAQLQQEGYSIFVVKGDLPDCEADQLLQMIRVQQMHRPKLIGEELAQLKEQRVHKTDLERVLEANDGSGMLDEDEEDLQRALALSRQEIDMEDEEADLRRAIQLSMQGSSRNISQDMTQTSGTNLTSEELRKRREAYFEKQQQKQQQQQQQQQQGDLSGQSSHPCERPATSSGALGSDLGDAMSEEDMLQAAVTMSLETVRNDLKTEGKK
Summary of the method: as §1

BAP1 = target: T2, BAP1 (UniProt Q92560)
T2 sequence (whole entry): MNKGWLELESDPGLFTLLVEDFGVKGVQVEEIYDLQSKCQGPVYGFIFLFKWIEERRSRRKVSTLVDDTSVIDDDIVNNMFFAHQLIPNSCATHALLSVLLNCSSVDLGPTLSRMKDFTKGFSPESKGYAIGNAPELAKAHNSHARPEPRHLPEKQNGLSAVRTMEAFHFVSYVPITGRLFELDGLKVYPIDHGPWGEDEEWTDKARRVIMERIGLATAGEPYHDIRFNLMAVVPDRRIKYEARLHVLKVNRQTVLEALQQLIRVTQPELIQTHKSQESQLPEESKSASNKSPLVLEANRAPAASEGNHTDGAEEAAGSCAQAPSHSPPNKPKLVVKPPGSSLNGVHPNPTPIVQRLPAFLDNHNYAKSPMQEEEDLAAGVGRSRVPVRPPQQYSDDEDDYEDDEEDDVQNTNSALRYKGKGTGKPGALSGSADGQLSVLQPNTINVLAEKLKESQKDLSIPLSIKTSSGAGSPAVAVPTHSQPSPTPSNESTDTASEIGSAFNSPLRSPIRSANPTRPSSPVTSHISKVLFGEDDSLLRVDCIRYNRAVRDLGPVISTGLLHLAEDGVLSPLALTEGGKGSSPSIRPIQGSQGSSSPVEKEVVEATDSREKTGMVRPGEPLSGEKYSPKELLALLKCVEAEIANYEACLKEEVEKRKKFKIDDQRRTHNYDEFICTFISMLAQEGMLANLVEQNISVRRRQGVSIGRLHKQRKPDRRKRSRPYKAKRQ
Summary of the method: as §1

EIF3F = EIF3F (UniProt O00303)
Sequence of EIF3F (O00303 whole entry): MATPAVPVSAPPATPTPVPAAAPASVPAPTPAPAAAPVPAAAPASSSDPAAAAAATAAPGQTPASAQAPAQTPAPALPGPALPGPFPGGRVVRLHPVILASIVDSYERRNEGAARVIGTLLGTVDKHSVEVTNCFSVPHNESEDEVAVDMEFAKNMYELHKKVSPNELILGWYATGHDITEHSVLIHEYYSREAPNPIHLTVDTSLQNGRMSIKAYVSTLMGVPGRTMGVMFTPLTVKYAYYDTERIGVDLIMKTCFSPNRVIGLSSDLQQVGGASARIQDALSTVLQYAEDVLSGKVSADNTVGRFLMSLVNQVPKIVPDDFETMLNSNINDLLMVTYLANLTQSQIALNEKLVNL
Summary of the method: as §1

EIF3H = EIF3H (UniProt O15372)
Sequence of EIF3H (O15372 whole entry): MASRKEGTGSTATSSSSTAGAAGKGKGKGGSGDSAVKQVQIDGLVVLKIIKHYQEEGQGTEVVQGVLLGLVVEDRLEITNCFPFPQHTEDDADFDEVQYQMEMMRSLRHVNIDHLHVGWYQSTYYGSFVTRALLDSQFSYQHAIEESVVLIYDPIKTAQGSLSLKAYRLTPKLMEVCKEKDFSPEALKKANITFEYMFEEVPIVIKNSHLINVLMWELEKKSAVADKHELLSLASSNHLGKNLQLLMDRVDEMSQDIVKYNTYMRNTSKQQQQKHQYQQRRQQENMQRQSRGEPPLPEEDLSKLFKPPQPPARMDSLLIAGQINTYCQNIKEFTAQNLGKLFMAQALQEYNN
Summary of the method: as §1

FAM105A = target: T3, FAM105A (UniProt Q9NUU6)
T3 sequence (whole entry): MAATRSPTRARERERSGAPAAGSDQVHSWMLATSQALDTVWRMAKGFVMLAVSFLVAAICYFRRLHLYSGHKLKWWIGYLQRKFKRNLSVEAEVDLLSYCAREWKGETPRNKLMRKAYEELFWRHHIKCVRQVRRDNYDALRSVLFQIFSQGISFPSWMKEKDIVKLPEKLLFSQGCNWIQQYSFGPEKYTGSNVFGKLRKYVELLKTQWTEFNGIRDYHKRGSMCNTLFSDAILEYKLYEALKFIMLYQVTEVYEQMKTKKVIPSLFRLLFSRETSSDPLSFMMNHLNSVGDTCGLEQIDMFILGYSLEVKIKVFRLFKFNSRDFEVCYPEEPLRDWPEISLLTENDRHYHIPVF
Summary of the method: as §1

OTUB1 = OTUB1 (UniProt Q96FW1)
Sequence of OTUB1 (Q96FW1 whole entry): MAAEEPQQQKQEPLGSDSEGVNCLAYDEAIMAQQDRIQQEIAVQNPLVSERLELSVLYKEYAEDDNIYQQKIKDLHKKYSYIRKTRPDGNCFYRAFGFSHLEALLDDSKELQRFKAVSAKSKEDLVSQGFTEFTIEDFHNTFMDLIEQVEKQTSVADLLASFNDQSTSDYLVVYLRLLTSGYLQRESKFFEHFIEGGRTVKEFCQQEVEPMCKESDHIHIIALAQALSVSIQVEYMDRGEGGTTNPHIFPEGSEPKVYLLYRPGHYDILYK
Summary of the method: as §1

OTUD4 = target: T4, OTUD4 (UniProt Q01804)
T4 sequence (whole entry): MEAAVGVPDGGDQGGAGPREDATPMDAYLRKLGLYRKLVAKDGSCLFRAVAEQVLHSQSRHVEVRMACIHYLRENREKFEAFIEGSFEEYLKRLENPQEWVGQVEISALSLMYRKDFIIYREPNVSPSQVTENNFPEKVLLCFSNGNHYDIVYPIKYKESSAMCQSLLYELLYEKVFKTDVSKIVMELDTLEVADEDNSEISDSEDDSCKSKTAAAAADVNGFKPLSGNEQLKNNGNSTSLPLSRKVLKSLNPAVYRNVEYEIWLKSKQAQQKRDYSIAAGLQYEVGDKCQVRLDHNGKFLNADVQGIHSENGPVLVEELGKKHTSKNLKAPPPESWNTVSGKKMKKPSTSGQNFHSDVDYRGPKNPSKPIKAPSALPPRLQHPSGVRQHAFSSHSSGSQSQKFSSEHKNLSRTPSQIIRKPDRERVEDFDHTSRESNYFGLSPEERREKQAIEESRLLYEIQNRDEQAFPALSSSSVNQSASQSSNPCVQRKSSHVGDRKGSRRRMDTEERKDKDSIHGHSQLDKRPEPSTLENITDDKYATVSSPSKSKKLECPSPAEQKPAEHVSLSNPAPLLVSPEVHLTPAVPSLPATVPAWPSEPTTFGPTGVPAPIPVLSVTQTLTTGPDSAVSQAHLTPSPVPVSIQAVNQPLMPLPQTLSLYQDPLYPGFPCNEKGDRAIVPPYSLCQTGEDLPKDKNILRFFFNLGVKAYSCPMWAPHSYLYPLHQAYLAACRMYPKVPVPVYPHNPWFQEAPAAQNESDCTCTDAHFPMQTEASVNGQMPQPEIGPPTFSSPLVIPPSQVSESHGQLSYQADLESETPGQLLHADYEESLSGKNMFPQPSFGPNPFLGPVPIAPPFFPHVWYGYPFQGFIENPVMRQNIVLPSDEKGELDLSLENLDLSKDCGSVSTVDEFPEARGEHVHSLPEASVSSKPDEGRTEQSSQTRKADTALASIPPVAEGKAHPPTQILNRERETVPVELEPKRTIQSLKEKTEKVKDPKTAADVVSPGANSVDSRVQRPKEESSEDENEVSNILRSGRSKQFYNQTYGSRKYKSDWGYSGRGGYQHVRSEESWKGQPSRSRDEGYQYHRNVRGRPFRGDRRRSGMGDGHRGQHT
Summary of the method: as §1

OTUD5 = target: T5, OTUD5 (UniProt Q96G74)
T5 sequence (whole entry): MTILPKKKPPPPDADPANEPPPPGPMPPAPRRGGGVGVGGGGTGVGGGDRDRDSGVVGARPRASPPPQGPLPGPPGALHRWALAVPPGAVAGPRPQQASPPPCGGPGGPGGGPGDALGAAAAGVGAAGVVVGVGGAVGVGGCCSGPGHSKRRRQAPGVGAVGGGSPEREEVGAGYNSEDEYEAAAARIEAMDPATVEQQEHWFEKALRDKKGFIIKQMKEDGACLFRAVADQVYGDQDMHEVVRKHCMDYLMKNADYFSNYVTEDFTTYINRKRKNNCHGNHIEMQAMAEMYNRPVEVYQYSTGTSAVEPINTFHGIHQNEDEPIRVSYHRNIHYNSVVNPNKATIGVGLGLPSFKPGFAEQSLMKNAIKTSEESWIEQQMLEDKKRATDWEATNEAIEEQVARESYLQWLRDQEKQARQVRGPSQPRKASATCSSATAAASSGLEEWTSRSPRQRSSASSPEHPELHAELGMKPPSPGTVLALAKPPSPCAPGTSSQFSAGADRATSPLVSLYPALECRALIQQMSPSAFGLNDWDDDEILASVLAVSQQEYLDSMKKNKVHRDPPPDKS
Summary of the method: as §1

Measured: log2 ratio of Biotin-Ahx-Ub-VS probe labelling

O=C(CCl)Nc1ccc(F)cc1F
inactive: ALG13 0.182 | ATXN3 -0.351 | EIF3F -0.155 | EIF3H 0.108 | FAM105A 0.102 | OTUB1 -0.293 | OTUD4 -0.268 | OTUD5 -0.5
active: BAP1 -2.82
